# Assay results from PubChem BioAssay.
# Inconclusive results are not listed. Active and inactive are the calls of the source.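 How the source made its calls, unless noted: active means normalized viability below 100% at a tested concentration; inactive means the rest.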
# Key:
# [1] = growth inhibition of DIPG glioma cells, dose response, cell-based, SU-DIPG-XVII, MIPE5.0, CellTiter-Glo, qHTS (AID 1347060; cut-off not given, nearly all actives have AC50 up to about 26 µM;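 on AC50: cells exposed to compound for 48 hours before viability readout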); details: SU-DIPG-XVII viability, CellTiter-Glo ATP luminescence
# [2] = growth inhibition of DIPG glioma cells, dose response, cell-based, JHH-DIPG-1, MIPE4.0, CellTiter-Glo, qHTS (AID 1347062; cut-off not given, nearly all actives have AC50 up to about 27 µM;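 on AC50: cells exposed to compound for two days before readout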); details: JHH-DIPG-1 viability, CellTiter-Glo ATP luminescence
# [3] = growth inhibition of DIPG glioma cells, dose response, cell-based, SU-DIPG-XIII, MIPE5.0, CellTiter-Glo, qHTS (AID 1347064; cut-off not given, nearly all actives have AC50 up to about 23 µM;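 on AC50: cells exposed to compound for 48 hours before the viability read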); details: SU-DIPG-XIII viability, CellTiter-Glo ATP luminescence
# [4] = SU-DIPG-VI glioma cell viability, MIPE4.0 library, CellTiter-Glo luminescence, qHTS (AID 1347066; cut-off not given, nearly all actives have AC50 up to about 30 µM;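 further: cells exposed to compound for 48 hours before readout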); details: CellTiter-Glo ATP luminescence
# [5] = JHH-DIPG-1 glioma cell viability, MIPE5.0 library, CellTiter-Glo luminescence, qHTS (AID 1347067; cut-off not given, nearly all actives have AC50 up to about 26 µM;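 further: cells exposed to compound for 48 hours before readout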); details: JHH-DIPG-1 glioma viability, CellTiter-Glo ATP luminescence
# [6] = SU-DIPG-XXV glioma cell viability, MIPE5.0 library, qHTS (AID 1347068; cut-off not given, nearly all actives have IC50 up to about 30 µM;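 on IC50: cells exposed to compound for 48 hours before viability readout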)
# [7] = sensitizers of A549 cells to miR-34 induction, primary screen, imaging, A549 dox-inducible miR-34, nuclei and caspase counts (AID 1347080;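 active means compounds whose cell count with miR-34 switched on is under 0.7 times the count with it off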); details: A549 miR-34 inducible, Hoechst nuclei count, 48 h
# [8] = survival rescue of mitochondrial mutant cells in low glucose, primary screen, MELAS cybrids, Rieske KO mouse fibroblasts, CellTiter-Glo (AID 1508586;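 active means mean z-score across replicates of 1.96 or higher in either the MELAS or the Rieske mutant cell line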;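 further: z relative to plate mean and SD of compound and empty wells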)
# [9] = viability loss in pontine glioma line – cell-based, SU-DIPG-XXV, MIPE5.0, CellTiter-Glo, qHTS, dose response (AID 1347065; cut-off not given, nearly all actives have AC50 up to about 26 µM;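 further: cells exposed to compound for 48 hours before ATP readout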); details: CellTiter-Glo ATP luminescence
# [10] = modifiers of HSF1 nuclear foci, imaging, Selleck Cancer Library (AID 1347162; in the data active means plate-normalised HSF1 focus index below about 0.46); details: human cells, at 10 µM; SSMD: measured here: HSF1 foci SSMD mean; cell count: measured here: cell number; plate-normalised HSF1 focus index: stronger effect = lower value
# [11] = ovarian cancer cell viability with rucaparib, profiling panel, oncology-focused library, rucaparib conditional (AID 1508598); details: patient-derived ovarian cancer cells, CellTiter-Glo viability, 144 h, stronger effect = lower value
# [12] = stronger effect = lower value, cell number ratio, induced over uninduced
# [13] = measured here: relative caspase fold change +Dox/-Dox
# [14] = measured here: total cells with miR-34 induction, stronger effect = lower value
# [15] = measured here: total cells without miR-34 induction
# [16] = MELAS cybrid survival, CellTiter-Glo 48 h, stronger effect = higher value
# [17] = Rieske KO mouse fibroblast survival, CellTiter-Glo 72 h
# [18] = at 0.000305 µM, OCI-C5x cells, with rucaparib 10 µM, 100% = cells with rucaparib alone
# [19] = at 0.000305 µM, OCI-C5x cells, without rucaparib
# [20] = at 0.000305 µM, OCI-P5x cells, with rucaparib 20 µM, 100% = cells with rucaparib alone
# [21] = at 0.000305 µM, OCI-P5x cells, without rucaparib
# [22] = at 0.00122 µM, OCI-C5x cells, with rucaparib 10 µM, 100% = cells with rucaparib alone
# [23] = at 0.00122 µM, OCI-C5x cells, without rucaparib
# [24] = at 0.00122 µM, OCI-P5x cells, with rucaparib 20 µM, 100% = cells with rucaparib alone
# [25] = at 0.00122 µM, OCI-P5x cells, without rucaparib
# [26] = at 0.00488 µM, OCI-C5x cells, with rucaparib 10 µM, 100% = cells with rucaparib alone
# [27] = at 0.00488 µM, OCI-C5x cells, without rucaparib
# [28] = at 0.00488 µM, OCI-P5x cells, with rucaparib 20 µM, 100% = cells with rucaparib alone
# [29] = at 0.00488 µM, OCI-P5x cells, without rucaparib
# [30] = at 0.0195 µM, OCI-C5x cells, with rucaparib 10 µM, 100% = cells with rucaparib alone
# [31] = at 0.0195 µM, OCI-C5x cells, without rucaparib
# [32] = at 0.0195 µM, OCI-P5x cells, with rucaparib 20 µM, 100% = cells with rucaparib alone
# [33] = at 0.0195 µM, OCI-P5x cells, without rucaparib
# [34] = at 0.0781 µM, OCI-C5x cells, with rucaparib 10 µM, 100% = cells with rucaparib alone
# [35] = at 0.0781 µM, OCI-C5x cells, without rucaparib
# [36] = at 0.0781 µM, OCI-P5x cells, with rucaparib 20 µM, 100% = cells with rucaparib alone
# [37] = at 0.0781 µM, OCI-P5x cells, without rucaparib
# [38] = at 0.313 µM, OCI-C5x cells, with rucaparib 10 µM, 100% = cells with rucaparib alone
# [39] = at 0.313 µM, OCI-C5x cells, without rucaparib
# [40] = at 0.313 µM, OCI-P5x cells, with rucaparib 20 µM, 100% = cells with rucaparib alone
# [41] = at 0.313 µM, OCI-P5x cells, without rucaparib
# [42] = at 1.25 µM, OCI-C5x cells, with rucaparib 10 µM, 100% = cells with rucaparib alone
# [43] = at 1.25 µM, OCI-C5x cells, without rucaparib
# [44] = at 1.25 µM, OCI-P5x cells, with rucaparib 20 µM, 100% = cells with rucaparib alone
# [45] = at 1.25 µM, OCI-P5x cells, without rucaparib
# [46] = at 5 µM, OCI-C5x cells, with rucaparib 10 µM, 100% = cells with rucaparib alone
# [47] = at 5 µM, OCI-C5x cells, without rucaparib
# [48] = at 5 µM, OCI-P5x cells, with rucaparib 20 µM, 100% = cells with rucaparib alone
# [49] = at 5 µM, OCI-P5x cells, without rucaparib
smiles,measurement,setting,value
CCCNS(=O)(=O)Nc1ncnc(OCCOc2ncc(Br)cn2)c1-c1ccc(Br)cc1,outcome,[1],inactive
same,outcome,[2],inactive
same,outcome,[3],inactive
same,outcome,[4],inactive
same,outcome,[5],inactive
same,outcome,[6],inactive
same,fold change,[7]; [12],0.925 (inactive)
same,fold change,[7]; [13],0.512
same,cell count,[7]; [14],8090
same,cell count,[7]; [15],8750
same,z-score,[8]; [16],-0.373 (inactive)
same,z-score,[8]; [17],-0.0447
CC(=O)c1c(C)c2cnc(Nc3ccc(N4CCNCC4)cn3)nc2n(C2CCCC2)c1=O,AC50,[1],23.5 µM (active)
same,AC50,[2],29.6 µM (active)
same,AC50,[3],20.9 µM (active)
same,AC50,[9],18.6 µM (active)
same,AC50,[5],20.9 µM (active)
same,outcome,[6],inactive
same,fold change,[7]; [12],0.86 (inactive)
same,fold change,[7]; [13],1.36
same,cell count,[7]; [14],3100
same,cell count,[7]; [15],3600
same,SSMD,[10],-9.93
same,cell count,[10],5060
same,plate-normalised HSF1 focus index,[10],0.38 (inactive)
same,z-score,[8]; [16],0.0111 (inactive)
same,z-score,[8]; [17],-0.48
same,viability,[11]; [18],132% (inactive)
same,viability,[11]; [19],95.6% (active)
same,viability,[11]; [20],93.8% (active)
same,viability,[11]; [21],93.8% (active)
same,viability,[11]; [22],119% (inactive)
same,viability,[11]; [23],104% (inactive)
same,viability,[11]; [24],94.1% (active)
same,viability,[11]; [25],91.2% (active)
same,viability,[11]; [26],119% (inactive)
same,viability,[11]; [27],104% (inactive)
same,viability,[11]; [28],95.4% (active)
same,viability,[11]; [29],100% (inactive)
same,viability,[11]; [30],122% (inactive)
same,viability,[11]; [31],116% (inactive)
same,viability,[11]; [32],95% (active)
same,viability,[11]; [33],94.4% (active)
same,viability,[11]; [34],115% (inactive)
same,viability,[11]; [35],118% (inactive)
same,viability,[11]; [36],96.9% (active)
same,viability,[11]; [37],103% (inactive)
same,viability,[11]; [38],111% (inactive)
same,viability,[11]; [39],126% (inactive)
same,viability,[11]; [40],99.2% (active)
same,viability,[11]; [41],98.7% (active)
same,viability,[11]; [42],115% (inactive)
same,viability,[11]; [43],133% (inactive)
same,viability,[11]; [44],97.6% (active)
same,viability,[11]; [45],99.7% (active)
same,viability,[11]; [46],114% (inactive)
same,viability,[11]; [47],139% (inactive)
same,viability,[11]; [48],103% (inactive)
same,viability,[11]; [49],97.9% (active)
COc1cc(Nc2ncc3c(n2)-c2ccc(Cl)cc2C(c2c(F)cccc2OC)=NC3)ccc1C(=O)O,AC50,[1],0.148 µM (active)
same,outcome,[2],inactive
same,AC50,[3],8.33 µM (active)
same,AC50,[9],0.0934 µM (active)
same,AC50,[5],8.33 µM (active)
same,IC50,[6],3.72 µM (active)
same,fold change,[7]; [12],1.23 (inactive)
same,fold change,[7]; [13],1.04
same,cell count,[7]; [14],1850
same,cell count,[7]; [15],1510
same,SSMD,[10],2.08
same,cell count,[10],6720
same,plate-normalised HSF1 focus index,[10],1.13 (inactive)
same,z-score,[8]; [16],-0.56 (inactive)
same,z-score,[8]; [17],0.925
same,viability,[11]; [18],94.6% (active)
same,viability,[11]; [19],108% (inactive)
same,viability,[11]; [20],113% (inactive)
same,viability,[11]; [21],109% (inactive)
same,viability,[11]; [22],112% (inactive)
same,viability,[11]; [23],101% (inactive)
same,viability,[11]; [24],110% (inactive)
same,viability,[11]; [25],106% (inactive)
same,viability,[11]; [26],107% (inactive)
same,viability,[11]; [27],98.7% (active)
same,viability,[11]; [28],110% (inactive)
same,viability,[11]; [29],106% (inactive)
same,viability,[11]; [30],94.4% (active)
same,viability,[11]; [31],103% (inactive)
same,viability,[11]; [32],106% (inactive)
same,viability,[11]; [33],99.3% (active)
same,viability,[11]; [34],75.5% (active)
same,viability,[11]; [35],70.5% (active)
same,viability,[11]; [36],91.7% (active)
same,viability,[11]; [37],70.7% (active)
same,viability,[11]; [38],74.5% (active)
same,viability,[11]; [39],82.5% (active)
same,viability,[11]; [40],87.4% (active)
same,viability,[11]; [41],63.8% (active)
same,viability,[11]; [42],76.8% (active)
same,viability,[11]; [43],77% (active)
same,viability,[11]; [44],82.8% (active)
same,viability,[11]; [45],56.7% (active)
same,viability,[11]; [46],42.9% (active)
same,viability,[11]; [47],34.9% (active)
same,viability,[11]; [48],78.6% (active)
same,viability,[11]; [49],39% (active)
Cc1ccc(CN2CCNCC2)cc1NC(=O)CNc1ccc(F)c(F)c1,outcome,[1],inactive
same,outcome,[2],inactive
same,outcome,[3],inactive
same,outcome,[9],inactive
same,outcome,[5],inactive
same,outcome,[6],inactive
Cc1cc(-c2ncc(CC(=O)Nc3ccc(-c4cnccn4)cn3)cc2C)ccn1,outcome,[1],inactive
same,outcome,[2],inactive
same,outcome,[3],inactive
same,outcome,[4],inactive
same,outcome,[6],inactive
same,fold change,[7]; [12],0.911 (inactive)
same,fold change,[7]; [13],0.406
same,cell count,[7]; [14],6130
same,cell count,[7]; [15],6730
same,z-score,[8]; [16],-0.348 (inactive)
same,z-score,[8]; [17],0.85
Cc1cnc(Nc2ccc(OCCN3CCCC3)cc2)nc1Nc1cccc(S(=O)(=O)NC(C)(C)C)c1,AC50,[1],1.05 µM (active)
same,outcome,[2],inactive
same,AC50,[3],5.9 µM (active)
same,AC50,[9],3.72 µM (active)
same,outcome,[4],inactive
same,AC50,[5],5.25 µM (active)
same,IC50,[6],7.42 µM (active)
same,fold change,[7]; [12],1.01 (inactive)
same,fold change,[7]; [13],1.95
same,cell count,[7]; [14],2480
same,cell count,[7]; [15],2450
same,SSMD,[10],1.73
same,cell count,[10],6980
same,plate-normalised HSF1 focus index,[10],1.11 (inactive)
same,z-score,[8]; [16],1.98 (active)
same,z-score,[8]; [17],-3.31
same,viability,[11]; [18],104% (inactive)
same,viability,[11]; [19],124% (inactive)
same,viability,[11]; [20],98.4% (active)
same,viability,[11]; [21],110% (inactive)
same,viability,[11]; [22],113% (inactive)
same,viability,[11]; [23],121% (inactive)
same,viability,[11]; [24],99.3% (active)
same,viability,[11]; [25],109% (inactive)
same,viability,[11]; [26],112% (inactive)
same,viability,[11]; [27],125% (inactive)
same,viability,[11]; [28],102% (inactive)
same,viability,[11]; [29],109% (inactive)
same,viability,[11]; [30],107% (inactive)
same,viability,[11]; [31],121% (inactive)
same,viability,[11]; [32],95.4% (active)
same,viability,[11]; [33],112% (inactive)
same,viability,[11]; [34],106% (inactive)
same,viability,[11]; [35],122% (inactive)
same,viability,[11]; [36],99.2% (active)
same,viability,[11]; [37],105% (inactive)
same,viability,[11]; [38],105% (inactive)
same,viability,[11]; [39],113% (inactive)
same,viability,[11]; [40],81.7% (active)
same,viability,[11]; [41],96.3% (active)
same,viability,[11]; [42],93.7% (active)
same,viability,[11]; [43],84.4% (active)
same,viability,[11]; [44],78% (active)
same,viability,[11]; [45],88.7% (active)
same,viability,[11]; [46],2.62% (active)
same,viability,[11]; [47],55.3% (active)
same,viability,[11]; [48],1.43% (active)
same,viability,[11]; [49],2% (active)
